Several values for one entry are separate records, joined by “and”; a condition that tells them apart may be missing. Identical values can stand only once. Where a structure was tested more than once in an assay, its records may differ in their call. Activity calls are given as the source filed them.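 Rule for the calls, unless noted: active = mean z-score across replicates of 1.96 or higher in either the MELAS or the Rieske mutant cell line; inactive = the rest.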 Where a SMILES comes first, the peptide text is derived from it. The star is where a group is joined. Cbz = O=C(OCc1ccccc1)*; CH2F = FC*
Key:
[1] = viability loss with induced miR-34 in A549 – imaging, A549 dox-inducible miR-34, nuclei and caspase counts, primary screen (AID 1347080;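 active = compounds whose cell count with miR-34 switched on is under 0.7 times the count with it off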); settings: A549 miR-34 inducible, Hoechst nuclei count, 48 h
[2] = MELAS cybrid and Rieske KO viability enhancers – cell-based, MELAS cybrids, Rieske KO mouse fibroblasts, CellTiter-Glo, primary screen (AID 1508586); settings: low glucose;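 note: z relative to plate mean and SD of compound and empty wells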
[3] = stronger effect = lower value, cell number ratio, induced over uninduced
[4] = measured here: relative caspase fold change +Dox/-Dox
[5] = measured here: total cells with miR-34 induction, stronger effect = lower value
[6] = measured here: total cells without miR-34 induction
[7] = MELAS cybrid survival, CellTiter-Glo 48 h, stronger effect = higher value
[8] = Rieske KO mouse fibroblast survival, CellTiter-Glo 72 h
Note: test concentration not given here.

Row | Structure (SMILES) | fold change [1, 3] | fold change [1, 4] | cell count [1, 5] | cell count [1, 6] | z-score [2, 7] | z-score [2, 8]
1 | CNC(=O)C(c1ccccc1)N1CCc2cc(OC)c(OC)cc2C1CCc1ccc(C(F)(F)F)cc1 (configuration not stated) | 1.06 (inactive) | 0.482 | 6530 | 6180 | -0.149 (inactive) | 0.101
2 | CC1(C)[C@@H](O)CC[C@@]2(C)[C@H]1CC[C@]1(C)[C@H]2C(=O)C=C2[C@H]3C[C@@](C)(C(=O)O)CC[C@]3(C)CC[C@]21C | 0.897 (inactive) | 0.953 | 7890 | 8800 | -0.219 (inactive) | 0.479
3 | COc1cc(C=CC(=O)C=C(O)C=Cc2ccc(O)c(OC)c2)ccc1O | 0.901 (inactive) | 0.689 | 8110 | 9000 | -0.431 (inactive) | 0.0298
4 | O=C(OC1C[N+]2(CCCOc3ccccc3)CCC1CC2)C(O)(c1cccs1)c1cccs1 (configuration not stated) | 0.946 (inactive) | 1.31 | 8940 | 9450 | -0.202 (inactive) | -0.179
5 | N#Cc1cc(CN2CCC(Nc3ncnc4sc(Cl)cc34)CC2)ccc1F | 0.932 (inactive) | 0.447 | 6280 | 6740 | -0.501 (inactive) | -0.555
6 | Cc1cc(C)nc(NS(=O)(=O)c2ccc(NC(=S)NC(=O)COc3ccc(Br)cc3Cl)cc2)n1 | 0.955 (inactive) | 1.42 | 7550 | 7900 | -0.302 (inactive) | -3.08
7 | COC(c1ccccc1)(c1ccccc1)C(Oc1nc(C)cc(C)n1)C(=O)O (configuration not stated) | 0.951 (inactive) | 0.955 | 7820 | 8220 | -0.106 (inactive) and 0.539 (inactive) | 0.0441 and -0.167
8 | C#CCC(Cc1cnc2nc(N)nc(N)c2n1)c1ccc(C(=O)NC(CCC(=O)O)C(=O)O)cc1 (configuration not stated) | 1.12 (inactive) | 0.784 | 2390 | 2130 | -0.188 (inactive) | 0.624
9 | COC(=O)CC(NC(=O)C(C)NC(=O)C(NC(=O)OCc1ccccc1)C(C)C)C(=O)CF (stereo not drawn) (Cbz-Val-Ala-Asp(OMe)-CH2F; configuration not given here) | 0.936 (inactive) | 0.758 | 8620 | 9210 | -0.172 (inactive) | -0.115
10 | C=CC1=C(C(=O)O)N2C(=O)[C@H](NC(=O)C(=NO)c3csc(N)n3)[C@H]2SC1 | 0.881 (inactive) | 1.23 | 7750 | 8790 | -0.382 (inactive) | 0.812
11 | C=C[C@]1(C)CC(OC(=O)CSC(C)(C)CNC(=O)C(N)C(C)C)[C@@]2(C)C(C)CC[C@]3(CCC(=O)[C@H]32)C(C)C1O (some centres not stated) | 0.851 (inactive) | 1.9 | 6360 | 7470 | 6.17 (active) | 2.78
12 | CNC1CN(c2ccc3c(=O)c(C(=O)O)cn(-c4nccs4)c3n2)CC1OC (configuration not stated) | 1.31 (inactive) | 0.345 | 1410 | 1080 | 2.91 (active) | -1.95
13 | O=C1NC(=O)C(=Cc2ccc3nccc(-c4ccncc4)c3c2)S1 | 0.936 (inactive) | 0.601 | 1700 | 1820 | 0.995 (inactive) | -1.12
14 | COC(=O)CCSCc1ccc(-c2onc(C)c2NC(=O)OC(C)c2ccccc2Cl)cc1 (configuration not stated) | 0.847 (inactive) | 0.706 | 6550 | 7730 | -0.226 (inactive) | -0.128
15 | COc1cccc2c1C(=O)c1c(O)c3c(c(O)c1C2=O)C[C@@](O)(C(=O)CO)CC3O[C@H]1CC(N)C(O)C(C)O1 (some centres not stated) | 0.879 (inactive) and 1.08 (inactive) | 1.03 and 0.95 | 1470 and 1780 | 1680 and 1650 | 5.38 (active) and -0.136 (inactive) | 4.45 and -2.31
16 | COC1C=CO[C@]2(C)Oc3c(C)c(O)c4c(O)c(c5c(nc6cc(C)ccn65)c4c3C2=O)NC(=O)C(C)=CC=CC(C)C(O)C(C)C(O)C(C)C(OC(C)=O)C1C (some centres not stated) | 0.885 (inactive) | 1.2 | 7180 | 8110 | -0.112 (inactive) | 0.022
17 | Oc1ccc(OC2CCCCO2)cc1 (configuration not stated) | 0.945 (inactive) | 0.827 | 7580 | 8020 | -0.229 (inactive) | -0.263
18 | NCCCCCNCC12CC3CC(CC(C3)C1)C2 | 0.991 (inactive) | 0.726 | 8590 | 8670 | -0.291 (inactive) | -0.0827
19 | COc1ccc(-c2ccc3c(N4CCOCC4C)nc(N4CCOCC4C)nc3n2)cc1CO (configuration not stated) | 0.853 (inactive) | 1.28 | 2360 | 2770 | 5.74 (active) | -3.07
20 | COc1ccc(NS(=O)(=O)c2sc3ccc(Cl)cc3c2C)cc1N1CCNCC1 | 0.966 (inactive) | 0.423 | 7390 | 7650 | -0.345 (inactive) | -0.0807
21 | Cc1[nH]c2ccccc2c1CCNCc1ccc(C=CC(=O)NO)cc1 | 0.894 (inactive) | 0.866 | 1040 | 1160 | -0.232 (inactive) | -2.76
22 | O=c1ncccn1C1OC(CO)C(O)C1O (configuration not stated) | 0.912 (inactive) | 0.461 | 8580 | 9410 | -0.447 (inactive) | -1.06
